# High-throughput results as filed in PubChem BioAssay.
# NPSR antagonist – neuropeptide S receptor (human) antagonism, cAMP; CHO-NPSR cells, cAMP TR-FRET, antagonist mode; Potency, µM (doses to about 38.3 µM), for inactives: at the top dose activity change, negative = inhibition, usual class: inhibitors; hit rate 1% among 220,000; AID 1461; active = well fitted curve in the direction sought with a large enough effect; inconclusive = small, poorly fitted or top-dose-only effect, or another doubt; inactive = no such curve, though single readings can be large; an effect the other way counts as inactive or inconclusive; also: potency is read from the fitted curve at half-maximal effect; nearly all actives have a fitted effect of over 50% in size
# Target sequence (Q6W5P4 whole entry, looked up): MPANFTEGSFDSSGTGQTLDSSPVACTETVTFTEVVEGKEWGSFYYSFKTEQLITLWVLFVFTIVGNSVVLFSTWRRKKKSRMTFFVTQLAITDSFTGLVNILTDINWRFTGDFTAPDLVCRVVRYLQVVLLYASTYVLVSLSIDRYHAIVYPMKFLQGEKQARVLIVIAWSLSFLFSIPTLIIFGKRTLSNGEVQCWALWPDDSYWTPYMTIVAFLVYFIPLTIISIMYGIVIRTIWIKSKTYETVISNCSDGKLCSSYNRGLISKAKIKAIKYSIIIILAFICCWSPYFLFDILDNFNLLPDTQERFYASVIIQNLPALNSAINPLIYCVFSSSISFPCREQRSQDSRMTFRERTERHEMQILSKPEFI
# PNC assembly inh – blocks assembly of the perinucleolar compartment. PC3M PTB-GFP, PNC prevalence imaging, 16 h; active compounds read low. activity change (PNC), negative = inhibition, % at 10 µM. hit rate 3.1% among 140,000. AID 2417;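 active = readout at or below -70, meaning at least 70% loss of cells showing the perinucleolar compartment, a nuclear body marking cancer cells; inconclusive = readout between -30 and a set limit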;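 also: plate controls were DMSO wells for no effect and camptothecin positive control wells for full effect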
#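 Read-out is percentage of cells bearing a perinucleolar compartment, from automated 20x imaging of fixed, Hoechst-stained PC3M PTB-GFP cells. Cells were seeded 4 h, then exposed 16 h to compound (23 nl of library stock) in duplicate plates.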
# IMPase inh – cell-permeable inhibitors of inositol monophosphatase (IMPase); P97697; CHO-M1 cells, IP1 accumulation, HTRF TR-FRET ratio; inhibition (IP1 accumulation), % at 46.1 µM; 120,000 tested, under 10 active; AID 901; active = well fitted curve in the direction sought with a large enough effect in the signal ratio, not every such curve was filed as active; inconclusive = small, poorly fitted or top-dose-only effect, or a change in a side signal; inactive = no such curve, though single readings can be large or run the other way; the % refers to the signal ratio;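 also: cells stimulated with carbachol in lithium chloride buffer; plate controls were DMSO basal wells for no effect and reference inhibitor wells for full effect; higher means more IMPase inhibition seen as more IP1 and lower FRET ratio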
#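 The IP-One HTRF competitive assay in carbachol-stimulated CHO-M1 cells quantifies cellular IP1. Compounds spanned up to 46 uM final, and activity is expressed as AC50 from concentration-response fits of the ratio and donor data.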
# ALDH1A1 inh – inhibitors of human aldehyde dehydrogenase 1A1; P00352; Purified ALDH1A1, NADH fluorescence, propionaldehyde substrate; Potency, µM (highest dose often 75.3 µM), without a hit: top-dose activity, negative = inhibition, usual class: inhibitors; hit rate 7.3% among 220,000; AID 1030;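 also: potency is read from the fitted curve at half-maximal effect; plate controls were no enzyme wells and a reference inhibitor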
# Target sequence (P00352 whole entry, looked up): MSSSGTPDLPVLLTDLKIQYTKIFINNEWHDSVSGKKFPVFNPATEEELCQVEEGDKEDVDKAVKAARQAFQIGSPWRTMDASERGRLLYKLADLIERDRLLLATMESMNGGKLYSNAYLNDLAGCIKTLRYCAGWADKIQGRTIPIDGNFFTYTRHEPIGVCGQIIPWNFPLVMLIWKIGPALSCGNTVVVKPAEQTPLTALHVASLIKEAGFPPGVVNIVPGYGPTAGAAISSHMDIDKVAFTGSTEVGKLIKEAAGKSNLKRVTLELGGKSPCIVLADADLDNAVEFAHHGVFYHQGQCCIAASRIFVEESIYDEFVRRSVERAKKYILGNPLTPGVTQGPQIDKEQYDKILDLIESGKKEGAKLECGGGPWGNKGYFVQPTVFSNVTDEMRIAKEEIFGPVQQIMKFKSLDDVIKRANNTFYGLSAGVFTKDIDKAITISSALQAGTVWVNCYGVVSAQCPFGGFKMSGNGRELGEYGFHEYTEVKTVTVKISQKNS
# IMPase Li cell – IMPase inhibition in cells with lithium potentiation | CHO-M1 cells, IP1 TR-FRET (IP-One), carbachol + lithium | Potency, µM (highest dose often 59.4 µM), for the others: at the highest dose activity, negative = IMPase inhibition, most hits filed as inhibitors | hit rate 0.35% among 210,000; active = well fitted curve in the direction sought with a large enough effect; inconclusive = small, poorly fitted or top-dose-only effect, or another doubt; inactive = no such curve, though single readings can be large; an effect the other way counts as inactive or inconclusive;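 also: IP1 builds up when IMPase is blocked and the TR-FRET signal falls; potency is read from the fitted curve at half-maximal effect; plate controls were basal vehicle for no effect and high inhibitor control for full effect; nearly all actives have a fitted effect of over 50% in size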
#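 Test compounds were applied to CHO-M1 cells previously cultured for 16–30 h at 2000 per well. A small lithium amount accompanied them; after 30 min at 37C, IP1 was quantified by TR-FRET.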
# HPGD inh – inhibitors of human 15-hydroxyprostaglandin dehydrogenase (HPGD) | Potency, µM, without a hit: at the highest dose activity change, negative = inhibition, actives largely listed as inhibitors | P15428 | hit rate 4.3% among 150,000 | purified HPGD, NADH fluorescence kinetic, PGE2 substrate; also: potency is read from the fitted curve at half-maximal effect
#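 20 nM HPGD preincubated 15 min at room temperature with compound in 50 mM Tris-HCl pH 8, 0.01% Tween 20. Started with 1 mM NAD+ and 30 uM prostaglandin E2; NADH fluorescence (360/450 nm) read 5 times over 30-s intervals, last minus first.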
# * = called active by the depositor; ? = inconclusive; · = no result shown; [ ] = dose if it differs, or a comment. Sampled rows, rich in hits. Any-hit rate of the full collection: about 11%. Unless noted, calls follow the shape of the dose curve; as a rule, active = well fitted inhibition curve with a large enough effect (not every such curve was filed as active); inconclusive = small, poorly fitted or top-dose-only effect, or another doubt; inactive = no such curve, though single readings can be large or run the other way. Unless noted, % is scaled to controls: 0 for no effect and ±100 for the full control effect.
SMILES,NPSR antagonist,PNC assembly inh,IMPase inh,ALDH1A1 inh,IMPase Li cell,HPGD inh
O=C(COC(=O)CN1C(=O)c2ccccc2C1=O)Nc1ncc(Cl)cc1Cl,-13.3%[46.1 µM],38.2,1.1,?,-4.6%[38.3 µM],1.2%
CC(C)Sc1nnc(-c2c[nH]c3ccccc23)n1C,-15.6%[46.1 µM],46.2,2.7,?,-7.3%[38.3 µM],-12.9%
O=c1oc2ccccc2c(Nc2ccc3ccccc3c2)c1[N+](=O)[O-],-25.9%[46.1 µM],?,7.7,2.24µM*,2.3%[38.3 µM],-17.0%
COc1ccc(-c2c(C)[nH]n3c(=O)c(Cc4ccccc4)c(C)nc23)cc1OC,-21.7%,·,·,-3.9%,10.7%,·
Cc1cc(C)c2nc(SCC(=O)N3CC(=O)Nc4ccccc43)c(C#N)cc2c1,-21.5%[46.1 µM],-104.2*,8.9,?,9.2%,?
CCSc1ccccc1C(=O)NCCc1ccccc1,-7.2%,·,·,5.3%,1.7%,·
COc1cccc(C2CC(c3ccccc3Cl)Nc3nc(N)nn32)c1 (stereo not drawn),-3.4%,?,12.9,7.9%,9.4%,-6.1%
CCOC(=O)C1(Cc2ccc(Cl)cc2)CCN(C(=O)c2sc(C)nc2C)CC1,19.3%,·,·,35.5µM*,8.2%,·
CC(C)c1ccc(NC(=O)CCNS(=O)(=O)c2cccc3nonc23)cc1,-1.6%[46.1 µM],-100.0*,4.7,25.1µM*,3.4%,-25.8%
COc1cc(/C=C/C(=O)O)ccc1OS(=O)(=O)c1ccc(C)cc1,-20.0%,·,·,?,2.5%,·
N#C/C(=C\Nc1ccccn1)S(=O)(=O)c1ccc(Cl)cc1,9.4%[7.67 µM],·,·,·,·,·
COC(=O)C1=C(C)N(Cc2ccc(OC)cc2)C(=O)/C1=C\c1ccco1,38.2%,·,·,-12.8%,·,·
COc1ccc(-n2c(Cc3cccn3C)nnc2SCC(=O)Nc2ccc(C(C)=O)cc2)cc1,?,11.2,-4.7,8.91µM*,-13.8%[38.3 µM],-21.2%
CC(C)N(C(=O)COC(=O)[C@H](C)NC(N)=O)c1ccccc1,5.6%,·,·,-0.2%,-1.3%,·
C=CCn1c(SCC(=O)c2ccc(OC)cc2)nnc1-c1cc2cccc(OC)c2o1,?,-123.0*,5.8,-10.1%,-5.1%[38.3 µM],1.8%
O=C(c1cc2ccccc2oc1=O)N(Cc1cccs1)Cc1cccs1,?,-20.9,8.4,11.2µM*,21.7%,-21.0%
COc1ccc(C2N=C(N)Nc3nc4ccccc4n32)c(OC)c1OC (stereo not drawn),·,·,-2.8,·,·,·
CC(C)C(C)NC(=O)CN1C(=O)NC2(CCc3ccccc3C2)C1=O (stereo not drawn),8.5%,·,·,7.3%,-10.5%,·
COC(=O)C(Cc1c[nH]c2ccccc12)NC(=O)c1cc(-c2ccc(OC)c(OC)c2)oc1C (stereo not drawn),-3.3%,38.2,6.2,28.2µM*,13.2%,31.6µM*
C=CCOc1ccc(/C(O)=C2\C(=O)C(=O)N(CCOC)C2c2cccnc2)cc1 (stereo not drawn),19.6%[46.1 µM],25.7,-18.7,?,10µM*,-16.6%
COc1ccc(C(=O)Oc2ccc(/C=N/O)cc2)cc1,-9.6%[46.1 µM],-17.9,1.0,2.7%,-5.5%[38.3 µM],-14.5%
CCOC(=O)C1=C(c2ccccc2)NC(SCC(=O)Nc2ccccc2C)=C(C#N)C1c1ccco1 (stereo not drawn),-14.1%[46.1 µM],?,7.1,14.1µM*,23.4%[38.3 µM],?
CCC(c1nnnn1CCc1ccccc1)N(Cc1ccco1)Cc1cc2c(C)ccc(C)c2[nH]c1=O (stereo not drawn),?,10.6,11.3,22.4µM*,17.3%[38.3 µM],-18.4%
CCOC(=O)c1ccc(-n2c(C)nc3c(cnn3-c3ccc(Cl)cc3)c2=O)cc1,-17.8%[46.1 µM],-3.3,5.1,-0.6%,32.5%[38.3 µM],-0.3%
O=c1c2oc3nc4c(cc3c2ncn1CCCc1ccccc1)CCCC4,15.2%,·,·,3.98µM*,·,·
SMILES,NPSR antagonist,PNC assembly inh,IMPase inh,ALDH1A1 inh,IMPase Li cell,HPGD inh
Cc1cc([N+](=O)[O-])cc2c1NC(=O)C2(O)N1CCCCCC1 (stereo not drawn),4.7%,62.0,-1.0,22.4µM*,5.9%,-11.2%
O=C(CC1C(=O)NCCN1CC1CCCCC1)NCc1cc(F)ccc1F (stereo not drawn),7.3%,·,·,?,-2.2%,·
O=C(CNS(=O)(=O)c1ccccc1)NCC(=O)OCc1ccc(C(=O)c2ccccc2)cc1,15.9%,29.6,·,-21.6%,6.3%,20µM*
CC(=O)C1=C(C)NC(SCC(=O)c2ccccc2)=C(C#N)C1c1ccco1 (stereo not drawn),?,10.8,5.0,20µM*,1.6%[38.3 µM],31.6µM*
CN(C)c1ccc(/C=C/c2ccc3c4ccccc4ccc3[n+]2-c2ccccc2)cc1,10µM*,·,·,12.6µM*,116.5%,·
CN(C)S(=O)(=O)c1cccc(C(=O)N(Cc2ccc(F)cc2)Cc2ccco2)c1,?,-23.6,14.6,25.1µM*,-3.1%[38.3 µM],-5.7%
C/C(CC(=O)Nc1ccccn1)=N\NC(=O)c1ccc2ccccc2c1,13.4%,?,·,5.62µM*,5.2%,-16.0%
Cc1cc(C(=O)N/N=C2\CC(=O)c3ccccc32)c(C)n1-c1ccccc1,-22.6%,·,·,1.2%,6.2%,·
CCOC(=O)N1CCC(N2C(=O)c3ccccc3C2Nc2ccccc2)CC1 (stereo not drawn),-14.8%[46.1 µM],7.4,-6.7,?,1.6%[38.3 µM],-1.4%
O=C(CCC(=O)Nc1ccccc1)NNS(=O)(=O)c1ccccc1[N+](=O)[O-],6.1%,·,·,-8.1%,-1.7%,·
CCOC(=O)N1CCN(S(=O)(=O)c2cc(Br)cc3c2N(C(C)=O)C(C)C3)CC1 (stereo not drawn),-1.1%[46.1 µM],?,-2.8,7.2%,6.7%,-23.9%
CCn1c(SCC(=O)c2ccccc2)nnc1-c1cc2cc(Br)ccc2o1,-21.4%[46.1 µM],13.3,-10.4,?,-3.8%[38.3 µM],-20.7%
CCOc1cc(/C=N/NC(=O)c2ccc(=O)n(C)c2)ccc1O,14.1%,·,·,1.6%,13.0%,·
c1ccc2c(c1)CC1(CCCCC1)n1nnnc1-2,-1.6%[46.1 µM],?,-4.2[0.369 µM],12.6µM*,6.4%,-2.9%
O=C(CC1S/C(=N\S(=O)(=O)c2ccc(F)cc2)N(c2ccccc2)C1=O)Nc1ccccc1 (stereo not drawn),-7.1%,-14.5,·,?,5.7%,-5.4%
Cn1c(=O)c2c(nc(NCc3ccccc3)n2Cc2ccc(Cl)c(Cl)c2)n(C)c1=O,·,·,6.2,·,·,·
O=C(c1ccccc1)c1cc(Cl)ccc1N1C(=O)C=CC1=O,?,·,·,10µM*,22.6%,·
CSc1oc(-c2ccc(F)cc2)nc1S(=O)(=O)c1ccccc1,-34.1%,-13.3,9.3,28.2µM*,-1.1%,?
Cc1[nH]c2ccccc2c1/C=N/NC(=O)c1cc(-c2cccs2)[nH]n1,-6.8%,10.4,3.8,-3.4%,1.6%,-22.5%
CN1C=CC=C/C1=C1\SC(=S)N(CC(=O)O)C1=O,1.6%,·,·,?,18.6%,·
Cc1ccc2[nH]c3c(N4CCN(Cc5ccccc5)CC4)ncnc3c2c1,12.6µM*,-2.6,5.8,?,32.3%[38.3 µM],?
COc1cc2[nH]c(=S)n(CC3CCCO3)c(=O)c2cc1OC (stereo not drawn),-12.6%[46.1 µM],20.4,-10.6,7.94µM*,15.1%[38.3 µM],-1.9%
COC(=O)c1cc2c(cc1[N+](=O)[O-])OCO2,13.2%,·,·,-0.9%,1.6%,·
NNc1nc2ccc(Cl)cc2s1,-15.1%,46.0,7.7,35.5µM*,4.1%,-16.6%
